Assay results as given in the supplement of paper PMC12297408.
Counter-ions that a name gives are not always drawn. Unmarked numbers belong to inactive results.

Tested on: Plasmodium falciparum NF54/iGP1_RE9H ulg8 stage V gametocytes
Assay: gametocyte viability (luciferase signal relative to DMSO control) (% of DMSO control); higher = less gametocytocidal activity, active = 50 or less
Conditions: concentration: 1 µM; exposure time: 72 h
Experimental: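 Synchronous P. falciparum NF54/iGP1_RE9H ulg8 mature stage V gametocytes (day 12) were exposed to Cayman Epigenetics Screening Library compounds at 10 µM or 1 µM for 72 h at 37 °C. Viability was read as RE9H luciferase bioluminescence, normalised to DMSO plate controls (100%); 50 µM methylene blue was the positive control.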

Row | Compound | gametocyte viability
1 | CN1CCC(=C2c3ccccc3C=Cc3ccccc32)CC1 [Cyproheptadine (hydrochloride hydrate)] | 88.2
2 | CC(C)N(CCCNC(=O)Nc1ccc(C(C)(C)C)cc1)C[C@H]1O[C@@H](n2ccc3c(N)ncnc32)[C@H](O)[C@@H]1O | 94.6
3 | CC(C)(CNC(=O)c1cccc(-c2noc(C(F)(F)F)n2)c1)c1coc(-c2ccccc2)n1 | 90.2
4 | O=C(NO)c1cccc(C(=O)NCCc2ccccc2)c1 | 98.3
5 | CS(=O)(=O)c1ccc(-c2cnc(NCc3ccco3)n3cnnc23)cc1 | 88.5
6 | CCCC(=O)[O-].[Na+] [Sodium Butyrate] | 83.8
7 | O=C(NCC(=O)N1CCCC1)Nc1ccc2cnccc2c1 | 91.7
8 | Nc1ccccc1NC(=O)c1ccc(CNc2nccc(-c3cccnc3)n2)cc1 [Mocetinostat] | 89.7
9 | CCOC(=O)NCCCC(=O)NCCc1ccccc1 | 89.7
10 | CCCNNC(=O)c1ccc(CNC(=O)/C=C/c2ccccc2)cc1 [HDAC3 Inhibitor] | 83.6
11 | CC1(C)C(=O)NC2=C1C(=O)C(=O)c1ccccc12 | 88.9
12 | COc1nnc2ccc(N3CCC(c4ccc(OCCN5CCN(C)C(=O)[C@H]5C)cc4)CC3)nn12 | 93.3
13 | Cn1cc(C(=O)Nc2ccc3c(c2)OCCO3)c2ccccc2c1=O | 82.7
14 | C/C(=N\NC(=O)c1cccc(S(=O)(=O)N2CCOCC2)c1)c1cc(Cl)ccc1O | 89.1
15 | Cc1noc(C)c1-c1ccc(-c2nc3cnccn3c2NC(C)(C)C)cc1 | 84.1
16 | Oc1cc(O)cc(/C=C/c2ccc(Br)cc2)c1 [4'-bromo-Resveratrol] | 51.7
17 | Cc1[nH]c2ccccc2c1CCNCc1ccc(/C=C/C(=O)NO)cc1 [Panobinostat] | 60.2
18 | O=Nc1ccc(O)c2ncccc12 [5-Nitroso-8-quinolinol] | 88.4
19 | O=C(NC[C@H](O)CN1CCc2ccccc2C1)c1ccnc(NC2CCC2)c1 | 80.7
20 | O=C(CCCCCCC(=O)Nc1cccnc1)NO [Pyroxamide] | 90.7

Row | Compound | gametocyte viability
21 | CCCCNNC(=O)c1ccc(Br)cc1 | 84
22 | CCOC(=O)Nc1cc(-c2ccc(C)c(NS(C)(=O)=O)c2)nn2c(C)nnc12 [Bromosporine] | 86.5
23 | COc1cc2c(NC3CCN(C)CC3)nc(N3CCCN(C)CC3)nc2cc1OCCCN(C)C | 89.8
24 | COc1ccccc1C(=O)Nc1cc2c(cc1N1CCNC[C@H]1C)n(C)c(=O)n2C | 88.2
25 | Nc1nccc2c1ncn2C1C=C(CO)C(O)C1O (stereo not given) [3-Deazaneplanocin A] | 88.8
26 | O=C1C(=Cc2cccnc2)C(=O)c2ccccc21 | 79.2
27 | CCCCCOc1ccc(/C=C\c2cccc(O)c2C(=O)O)cc1 | 87.3
28 | CCCCOc1ccc(CC(=O)NO)cc1 [Bufexamac] | 85
29 | CC(C)(C)c1ccc(C(=O)NC(=S)Nc2ccc(N)cc2)cc1 [Tenovin-3] | 92.2
30 | Cc1ccc(NC2=CC(=O)c3sc(C)nc3C2=O)cc1 [Ryuvidine] | 59.2
31 | O=C(NN=Cc1c(O)ccc2ccccc12)c1ccncc1 | 84.7
32 | COc1cc2c(cc1NS(=O)(=O)c1ccc(Br)cc1C)n(C)c(=O)n2C | 89
33 | COc1cc(Br)c(Nc2nc(-c3c(C)nc4ncccn34)cs2)c(Br)c1 | 94.5
34 | CC(=O)SCC(=O)c1ccc(NS(=O)(=O)c2ccc(OCCCN(C)C)cc2)nc1 | 83.8
35 | Cc1nn(C)cc1CN1CCC(c2ccc(C(=O)Nc3ccccc3N)cc2)CC1 | 86
36 | O=C(NO)c1ccc(CC(=O)N(CCO)c2ccccc2)cc1 | 88.9
37 | COc1cc(C#N)ccc1S(=O)(=O)Nc1ccc2c(c1)cc(C)c(=O)n2C | 86.6
38 | O=C(O)c1ccc(O)c2ncccc12 | 90.6
39 | O=C(O)C(Cc1c[nH]c2ccccc12)N1C(=O)c2ccccc2C1=O (stereo not given) | 86.9
40 | Cc1cc(Nc2ccc(NC(=O)c3ccc(Nc4ccnc5ccccc45)cc3)cc2)nc(N)n1 | 31.4 (active)
